The record followed here is the antibiotic and cytotoxicity screens of Wong et al. (2023).

Screen size: about 39,000 compounds; about 3,300 (8.5%) were called active. Only a selection was taken, and actives are over-represented in it overall.

The test system of the assay is HepG2. The assay is described as follows: cytotoxicity call (relative viability < 0.9). To be noted: 10 µM.
Turning to `CC(C)NC(=O)Nc1ccc2c(c1)CC(=O)N([C@@H](C)CO)C[C@@H](C)[C@H](CN(C)C(=O)Nc1ccc3c(c1)OCO3)O2`, the cytotoxicity call was “inactive”.
With `Cc1ccc(S(=O)(=O)Nc2ccc3c(c2)C(=O)N([C@H](C)CO)C[C@H](C)[C@H](CN(C)C(=O)Nc2cccc4ccccc24)OCCCC[C@H](C)O3)cc1`, the cytotoxicity call is “active”.
For `C[C@H]1CN([C@@H](C)CO)C(=O)c2cccc(NS(=O)(=O)c3ccc(F)cc3)c2O[C@@H]1CN(C)Cc1ccc(Cl)c(Cl)c1`, the cytotoxicity call was “inactive”.
As for `COc1ccc(CC2c3cc(OC)c(OC)cc3CC[N+]2(C)CCC(=O)OCCCCCOC(=O)CC[N+]2(C)CCc3cc(OC)c(OC)cc3C2Cc2ccc(OC)c(OC)c2)cc1OC.O=S(=O)([O-])c1ccccc1.O=S(=O)([O-])c1ccccc1` (centres undefined), the cytotoxicity call is “inactive”.
The result for `C[C@@H]1CN([C@H](C)CO)C(=O)Cc2cc(NC(=O)NC3CCCCC3)ccc2O[C@@H]1CN(C)Cc1ccc(Cl)c(Cl)c1` reads “active”; that for `Clc1ccc2c(c1)C(N1CCNCC1)=Nc1ccccc1O2`, “active”; that for `COC(=O)[C@@H](N)c1cccc(OC)c1`, “inactive”.
For `C=CC[C@@H](CC(=O)N[C@H](CO)Cc1ccccc1)C(=O)NC[C@H](OC(=O)[C@@H](CC=C)Cc1ccc(F)cc1)c1ccccc1`, the cytotoxicity call is “active”.
With `C[C@H](CO)N1C[C@H](C)[C@H](CN(C)Cc2ccc(Oc3ccccc3)cc2)Oc2ccc(NC(=O)Cc3ccccc3)cc2C1=O`, the cytotoxicity call was “inactive”.
On to `C[C@@H]1CN([C@@H](C)CO)C(=O)c2cc(NS(=O)(=O)c3ccc(F)cc3)ccc2O[C@@H]1CN(C)Cc1ccc(Oc2ccccc2)cc1`, for which the cytotoxicity call was “active”.
As for `CO[C@H]1CN(C(=O)c2ccnnc2)[C@H]2COC[C@@H]12`, the entry is “inactive”; as for `COc1ccc(CN(C)C[C@@H]2OCCCC[C@H](C)Oc3ccc(NC(=O)Nc4ccc5c(c4)OCO5)cc3C(=O)N([C@H](C)CO)C[C@@H]2C)cc1`, “inactive”; as for `C[C@H]1CN([C@@H](C)CO)C(=O)Cc2cc(N(C)C)ccc2O[C@H]1CN(C)S(=O)(=O)c1ccc(Cl)cc1`, “active”.
Turning to `C[C@H]1CCCCO[C@H](CN(C)Cc2ccccc2)[C@@H](C)CN([C@@H](C)CO)C(=O)c2cc(NC(=O)Nc3ccc(C(F)(F)F)cc3)ccc2O1`, the cytotoxicity call was “active”.
For `C[C@@H]1CN([C@@H](C)CO)C(=O)c2cc(C#CC3(O)CCCC3)cnc2O[C@@H]1CN(C)C(=O)Nc1ccc2c(c1)OCO2`, the cytotoxicity call was “inactive”.
As for `C[C@@H]1CCCCO[C@@H](CN(C)Cc2ccccc2)[C@H](C)CN([C@H](C)CO)C(=O)c2cc(NC(=O)Nc3ccc4c(c3)OCO4)ccc2O1`, the entry is “inactive”; as for `C[C@@H]1CN([C@H](C)CO)C(=O)c2cc(NC(=O)Nc3cccc4ccccc34)ccc2O[C@@H]1CN(C)Cc1ccc(Cl)c(Cl)c1`, “inactive”; as for `C[C@@H]1CCCCO[C@@H](CN(C)S(=O)(=O)c2cccs2)[C@@H](C)CN([C@H](C)CO)C(=O)c2cc(NC(=O)CCCCCC(=O)Nc3ccccc3N)ccc2O1`, “inactive”.
The result for `C[C@@H]1CN([C@H](C)CO)C(=O)Cc2cc(NS(=O)(=O)c3ccccc3)ccc2O[C@H]1CN(C)Cc1ccc(-c2ccccc2)cc1` reads “inactive”; that for `COc1ccc(NC(=O)N(C)C[C@@H]2Oc3ccc(NC(=O)CCCCCC(=O)Nc4ccccc4N)cc3CC(=O)N([C@@H](C)CO)C[C@H]2C)cc1`, “inactive”; that for `O=C(C[C@H]1CC[C@H]2[C@@H](COC[C@H](O)CN2S(=O)(=O)c2ccc(Cl)cc2)O1)N[C@@H]1CCN(Cc2ccccc2)C1`, “inactive”.
As for `Cc1noc(C)c1NC(=O)N(C)C[C@@H]1Oc2ccc(NC(=O)c3ccncc3)cc2C(=O)N([C@H](C)CO)C[C@H]1C`, the entry is “inactive”.
For the molecule `NCc1ccc(-c2ccc(Br)cc2)cc1`, the cytotoxicity call is “inactive”.
The result for `C[C@H]1CN([C@@H](C)CO)C(=O)c2cccc(NC(=O)Nc3ccc(F)cc3)c2O[C@H]1CN(C)Cc1ccc(-c2ccccc2)cc1` reads “inactive”; that for `Cc1noc(C)c1NC(=O)Nc1ccc2c(c1)C(=O)N([C@H](C)CO)C[C@@H](C)[C@H](CN(C)Cc1ccc3c(c1)OCO3)OCCCC[C@H](C)O2`, “inactive”.
For the molecule `COc1ccc(NC(=O)N(C)C[C@H]2Oc3ccc(NC(=O)Nc4cccc5ccccc45)cc3CC(=O)N([C@H](C)CO)C[C@H]2C)cc1`, the cytotoxicity call was “inactive”.
For the molecule `C[C@H]1CN([C@@H](C)CO)C(=O)c2cc(C#CCc3ccccc3)cnc2O[C@@H]1CN(C)C(=O)C1CCOCC1`, the cytotoxicity call was “inactive”.
Turning to `C[C@@H]1CN([C@@H](C)CO)C(=O)c2ccccc2-c2ccccc2CO[C@@H]1CN(C)C(=O)Nc1cccc(Cl)c1Cl`, the cytotoxicity call is “inactive”.
As for `COc1ccccc1-c1cnc2c(c1)C(=O)N([C@H](C)CO)C[C@H](C)[C@H](CN(C)C(=O)c1cccnc1)O2`, the entry is “inactive”; as for `COc1ccc2c3c(n(c2c1)C)[C@H](CO)N(C[C@]13CCN(CC1)C(=O)c1cccnc1)C(=O)c1cccnc1`, “inactive”.
The result for `C[C@@H]1CN([C@@H](C)CO)C(=O)Cc2cc(NS(=O)(=O)c3cccs3)ccc2O[C@H]1CN(C)S(=O)(=O)c1cccs1` reads “inactive”; that for `O=C(C[C@@H]1CC[C@H]2[C@@H](COC[C@@H](O)CN2S(=O)(=O)c2ccc(F)cc2)O1)NCc1ccc(Cl)c(Cl)c1`, “inactive”; that for `C[C@@H]1CN([C@@H](C)CO)C(=O)c2cccc(NC(=O)c3ccncc3)c2O[C@@H]1CN(C)S(=O)(=O)c1cn(C)cn1`, “inactive”.
As to `COc1ccc([C@@H](NC(=O)C2CCN(CCOc3ccc(Cl)cc3Cl)CC2)c2ccccn2)cc1`, the cytotoxicity call is “inactive”.
Take `Cc1noc(C)c1S(=O)(=O)N(C)C[C@H]1Oc2ccc(NC(=O)Cn3cnnn3)cc2C(=O)N([C@H](C)CO)C[C@H]1C`: the cytotoxicity call is “inactive”.
In the case of `CC12CCC(O)CC1=CCC1C2CCC2(C)C(c3cccnc3)=CCC12` (centres undefined), the cytotoxicity call was “inactive”.
The result for `C[C@@H]1CCCCO[C@H](CN(C)C(=O)CCCN(C)C)[C@@H](C)CN([C@@H](C)CO)C(=O)c2cc(NC(=O)Nc3ccc(F)cc3)ccc2O1` reads “inactive”.
With `O=C(CN1CCOCC1)N[C@@H]1CC[C@H](CCNC(=O)Nc2cc(F)ccc2F)O[C@H]1CO`, the cytotoxicity call is “inactive”.
For the molecule `Cc1ccc(O)cc1`, the cytotoxicity call is “inactive”.
`C[C@@H]1CN([C@@H](C)CO)S(=O)(=O)c2ccc(C#CC(C)(C)O)cc2O[C@H]1CN(C)Cc1ccccc1`: the cytotoxicity call is “inactive”.
As for `C[C@H]1CCCCO[C@@H](CN(C)Cc2ccc(C(=O)O)cc2)[C@@H](C)CN([C@@H](C)CO)C(=O)c2cc(NC(=O)C3CCCCC3)ccc2O1`, the cytotoxicity call is “inactive”.
The result for `O=C1c2c(O)cc(CO)cc2C(OC2OC(CO)C(O)C(O)C2O)c2cccc(OC3OC(CO)C(O)C(O)C3O)c21` (centres undefined) [CASANTHRANOL [cascaroside A shown] ] reads “inactive”.
As for `CNC[C@H]1Oc2c(NS(=O)(=O)c3cn(C)cn3)cccc2C(=O)N([C@@H](C)CO)C[C@H]1C`, the entry is “inactive”; as for `C[C@@H]1CN([C@@H](C)CO)C(=O)c2cccc(NC(=O)Nc3cccc4ccccc34)c2O[C@H]1CN(C)C(=O)Nc1ccccc1`, “active”; as for `C[C@H](CO)N1C[C@H](C)[C@@H](CN(C)C(=O)Nc2ccc(C(F)(F)F)cc2)OCCCC[C@H](C)Oc2ccc(NS(=O)(=O)c3cn(C)cn3)cc2C1=O`, “inactive”.
Take `Cc1noc(C)c1S(=O)(=O)Nc1ccc2c(c1)CC(=O)N([C@H](C)CO)C[C@@H](C)[C@@H](CN(C)Cc1ccc(Oc3ccccc3)cc1)O2`: the cytotoxicity call was “inactive”.
Take `C[C@@H]1CN([C@@H](C)CO)C(=O)CCCn2nncc2CO[C@H]1CN(C)Cc1ccc(C(=O)Nc2ccccc2N)cc1`: the cytotoxicity call is “inactive”.
As for `C[C@@H]1CN([C@@H](C)CO)C(=O)Cc2cc(NC(=O)Nc3ccc(F)cc3)ccc2O[C@H]1CN(C)Cc1ccc(Cl)c(Cl)c1`, the entry is “active”; as for `Cc1ccc(S(=O)(=O)Nc2ccc3c(c2)CC(=O)N([C@H](C)CO)C[C@H](C)[C@H](CN(C)Cc2ccc(C(F)(F)F)cc2)O3)cc1`, “active”.
The result for `C[C@@H]1CN([C@H](C)CO)S(=O)(=O)c2ccc(C#Cc3ccncc3)cc2O[C@H]1CN(C)C(=O)C1CCOCC1` reads “active”; that for `Cc1ccc(S(=O)(=O)Nc2ccc3c(c2)CC(=O)N([C@@H](C)CO)C[C@H](C)[C@H](CN(C)Cc2ccc(Oc4ccccc4)cc2)O3)cc1`, “inactive”.
As for `C[C@@H]1CCCCO[C@H](CN(C)C(=O)CCC(F)(F)F)[C@@H](C)CN([C@H](C)CO)C(=O)c2cc(NC(=O)CCC(F)(F)F)ccc2O1`, the entry is “inactive”.
On to `CCCNC(=O)N1C[C@@H](C)[C@@H](OC)CN(C)C(=O)c2cc(NS(=O)(=O)CC(F)(F)F)ccc2OC[C@H]1C`, for which the cytotoxicity call was “inactive”.
As for `CC(C)NC(=O)N(C)C[C@@H]1Oc2c(NC(=O)C3CCCCC3)cccc2C(=O)N([C@H](C)CO)C[C@@H]1C`, the entry is “inactive”; as for `COCCOC(=O)C1=C(C)NC(C)=C(C(=O)OC(C)C)C1c1cccc([N+](=O)[O-])c1` (centres undefined), “inactive”; as for `C[C@@H]1CN([C@H](C)CO)C(=O)c2cccc(NC(=O)CCCCCC(=O)Nc3ccccc3N)c2O[C@H]1CN(C)S(C)(=O)=O`, “inactive”.
For the molecule `C[C@@H]1CN([C@H](C)CO)C(=O)Cc2cc(NC(=O)Nc3ccc(C(F)(F)F)cc3)ccc2O[C@H]1CN(C)C(=O)Nc1ccc(C(F)(F)F)cc1`, the cytotoxicity call was “inactive”.
On to `C[C@@H]1CN([C@@H](C)CO)C(=O)c2cc(NC(=O)CCC(F)(F)F)ccc2O[C@H]1CN(C)Cc1ccc(-c2ccccc2)cc1`, for which the cytotoxicity call is “active”.
As to `Cn1c(=O)c2cc(S(=O)(=O)NCCC(=O)NC3CCCC3)ccc2n(C)c1=O`, the cytotoxicity call was “active”.
`CC1=C(C)C(=O)C(C(CCCCCC(=O)O)c2ccccc2)=C(C)C1=O` (centres undefined): the cytotoxicity call is “inactive”.
With `Oc1cccc(O)c1`, the cytotoxicity call was “inactive”.
The result for `CO/N=C(\C(=O)N[C@@H]1C(=O)N2C(C(=O)O)=C(CSC(=O)c3ccco3)CS[C@H]12)c1csc(N)n1` reads “inactive”; that for `C[C@H](CO)N1C[C@H](C)[C@H](CN(C)C(=O)Nc2ccc(C(F)(F)F)cc2)OCCCC[C@H](C)Oc2ccc(NS(=O)(=O)c3ccccc3)cc2C1=O`, “inactive”; that for `C[C@@H]1CCCCO[C@@H](CN(C)Cc2ccc(Cl)c(Cl)c2)[C@@H](C)CN([C@@H](C)CO)C(=O)c2cc(NC(=O)CCC(F)(F)F)ccc2O1`, “active”.
On to `CCCCC(=O)C1CCCC=C1C(=O)O` (centres undefined), for which the cytotoxicity call was “inactive”.
The result for `C[C@@H]1CN([C@@H](C)CO)C(=O)c2cc(NC(=O)Cn3cnnn3)ccc2O[C@H]1CN(C)C(=O)Nc1cccc2ccccc12` reads “inactive”; that for `C[C@@H]1CCCCO[C@@H](CN(C)Cc2ccc3c(c2)OCO3)[C@H](C)CN([C@H](C)CO)C(=O)c2cc(NS(=O)(=O)c3ccc(F)cc3)ccc2O1`, “inactive”.
The result for `CC1OC(OC2C(Oc3cc(O)c4c(=O)cc(-c5ccc(O)cc5)oc4c3)OC(CO)C(O)C2O)C(O)C(O)C1O` (centres undefined) reads “inactive”; that for `Nc1ccn(C[C@@H](CO)OCP(=O)(O)O)c(=O)n1`, “inactive”.
